Screening data (PubChem BioAssay)
The list is not random: actives were taken first. Their share in the collection is about 3.5%.
TEAD-YAP inh – TEAD-YAP interaction inhibition; HEK-TIYL cells, TEAD-Gal4/YAP UAS-luciferase luminescence; inhibition, % at 9.12 µM; 1.4% of 640,000 active; in the data active = inhibition above about 32%;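 also: 0% = median of test compound wells and 100% = reference inhibitor wells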
GPR151 activ – human GPR151 activation. PathHunter beta-arrestin GPR151 cells, luminescence. activation, % at 11.2 µM. 1% of 650,000 active; in the data active = activation above about 4.9%;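 also: 0% = median of compound wells and 100% = cells with positive control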
FBW7 act – human FBW7 E3 ligase activation, primary screen; normalized activity (activation), % at 26.1 µM; 0.13% of 650,000 active; AlphaScreen FBW7–phospho-cyclin E peptide binding, activator screen; Q969H0; in the data active = normalized activity above about 1.9%;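 also: purified mutant Fbw7 with reduced substrate affinity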
MITF inh – blocks human microphthalmia-associated transcription factor | 0.91% of 650,000 active | O75030 | inhibition, % at 2.6 µM | AlphaScreen MITF homodimerization, bead proximity signal; in the data active = inhibition above about 50%;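 also: 0% = vehicle wells with protein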
GPR151 conf act – human GPR151 activation, confirmation screen. 6,700 tested, under 10 active. activation, % at 11.2 µM. GPR151 PathHunter beta-arrestin cells, luminescence, 90 min; % of EA-reagent control over plate median. shares compounds with GPR151 activ;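 active = mean percent activation across replicates above the confirmation screen cutoff of 4.91%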
GPR119 counter – activates human GPR119 in a GPR151 counter-screen; shares compounds with GPR151 activ; GPR119 PathHunter beta-arrestin cells, luminescence, 90 min; 0 = compound-well median, 100 = enzyme-acceptor control; activation, % at 11.2 µM; 0.3% of 6,700 active; AID 1508611;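 active = mean percent activation in the counterscreen above 29.09%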;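 also: counterscreen on off-target GPR119 to flag nonselective hits from the GPR151 activator screen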
Target sequence (Q8TDV5 whole entry, looked up): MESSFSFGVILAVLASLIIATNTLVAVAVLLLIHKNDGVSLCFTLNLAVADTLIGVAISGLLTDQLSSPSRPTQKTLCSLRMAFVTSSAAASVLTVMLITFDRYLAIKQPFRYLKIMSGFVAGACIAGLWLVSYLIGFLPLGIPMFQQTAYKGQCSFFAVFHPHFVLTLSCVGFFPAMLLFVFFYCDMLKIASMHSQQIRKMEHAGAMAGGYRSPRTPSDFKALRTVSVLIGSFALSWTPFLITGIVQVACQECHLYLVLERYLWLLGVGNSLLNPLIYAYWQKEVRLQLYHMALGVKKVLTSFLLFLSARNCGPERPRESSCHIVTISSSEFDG
* hit, by the source's call; . = no result given.

SMILES | TEAD-YAP inh | GPR151 activ | FBW7 act | MITF inh | GPR151 conf act | GPR119 counter
Cc1ccc(NC(=O)c2ccc(Br)o2)cc1N1CCCC1=O | 1 | 2 | 0 | 13 | . | .
CCOC(=O)c1ccc(NC(=O)c2ccnn2C)cc1 | -43 | -6 | 0 | -4 | . | .
O=[N+]([O-])c1ccc(N2CCN(Cc3nnnn3C3CCCCC3)CC2)cc1 | 2 | 0 | 0 | 0 | . | .
O=C(Nc1ccccc1C(=O)Nc1ccc(F)cc1)c1cccc(S(=O)(=O)N2CCCCCC2)c1 | -4 | 0 | 0 | 14 | . | .
CCOc1ccc(C2=NC(c3ccc(OC)cc3)NC(c3ccccc3O)C2)cc1 (configuration not stated) | -60 | 6.4* | 0 | 4 | 0 | -11
CCOC(=O)C1CCN(C(=O)Nc2ccc(Cl)cc2Cl)CC1 | -2 | 5.4* | 0 | -8 | 0 | -2
COc1ccc(C2C(C#N)=C(N)Oc3cc(N)ccc32)cc1Br (configuration not stated) | -8 | 7.6* | 0 | 4 | -1 | -4
Cc1cccn2c(=O)c(/C=C(\C#N)C(=O)N3CCCCC3)c(Oc3ccc(F)cc3)nc12 | 11 | 5.7* | 0 | -16 | 0 | -11
CC(NC(=O)CSc1nc2ccccc2c(=O)n1CCCO)c1ccccc1 (configuration not stated) | 6 | 6.5* | 0 | 9 | 0 | -2
O=C(CCl)NNC(=O)COc1ccc(Cl)cc1 | 1 | 0 | 0 | -15 | . | .
O=C1CCCN1CCCNc1nccc(NC2CC2)n1 | -10 | 5.5* | 0 | -11 | 0 | -4
O=C(CCC1(Cc2ccco2)CCC(=O)N1)NCc1cnn(-c2ccccc2)n1 (configuration not stated) | 1 | 0 | 0 | -2 | . | .
C=CCOc1ccccc1CNc1cccc(C(=O)O)c1 | 2 | -2 | 0 | 17 | . | .
CC1=CC(C)C2COC(c3ccccc3O)C1C2 (configuration not stated) | 3 | 5.3* | 0 | -1 | 0 | -5
N#Cc1ccc(NC(=O)COC(=O)c2ccccn2)cc1 | 4 | 1 | -1 | 9 | . | .
CC1=Nc2nc(N3CCCCC3)c(C#N)c3c4c(nc(c23)N1)N(c1ccc(C)cc1)C(=O)C4 | 4 | -2 | 0 | 12 | . | .
O=C(Nc1nnc(S(=O)(=O)N2CCCCC2)s1)c1ccc(Cl)cc1 | 5 | 5.6* | 0 | -5 | 0 | -9
CC1(C)CC(=O)C2=C(C1)Nc1ccc3ncccc3c1C2c1cccc(Cl)c1Cl (configuration not stated) | 3 | 2 | 0 | 2 | . | .
COc1ccc(CC(=O)Nc2ccc(N(C)C)c3ccccc23)cc1 | -1 | 5.6* | 0 | 16 | 1 | -3
COCC(C)NC(=O)C1CC(Cc2cccc3ccccc23)=NO1 (configuration not stated) | -49 | 0 | 0 | -9 | . | .
COCCn1c(SCC(=O)Nc2nccs2)nc2c(c1=O)SCC2 | -1 | 2 | 0 | 4 | . | .
CN1CCN(c2ccc(-c3nc(NCCCN4CCCC4=O)c4ncn(CCN5CCCC5=O)c4n3)cc2)CC1 | 2 | 0 | 0 | 0 | . | .
CCOc1ccc(S(=O)(=O)Nc2cc(-n3c(C)nc4ccccc4c3=O)ccc2F)cc1 | 3 | 0 | 0 | 10 | . | .
CCOC(=O)c1ccc(NC(=O)CNC(=O)c2ccccc2)cc1 | 2 | 15* | 1 | 7 | -2 | -4
COc1ccc(-c2nnc(SCC(=O)Nc3cccc(Cl)c3C)nc2-c2ccc(OC)cc2)cc1 | 9 | 5.8* | 0 | 2 | -1 | -6
SMILES | TEAD-YAP inh | GPR151 activ | FBW7 act | MITF inh | GPR151 conf act | GPR119 counter
CCOC(=O)N1CCc2c(sc3c2C(=O)NC(c2ccc(Cl)cc2)N3)C1 (configuration not stated) | 13 | 0 | 0 | 7 | . | .
CCC(O)CNC(=O)c1cccc(OC2CCN(S(=O)(=O)N(C)C)CC2)c1 (configuration not stated) | 2 | 0 | 0 | 10 | . | .
Cc1cc(C)cc(NS(=O)(=O)c2ccc(-c3cc(C)no3)cc2)c1 | 58* | 8.2* | 0 | -11 | 1 | -6
CC(C)NCCOCCOc1cccc(Cl)c1 | 6 | 8.4* | 0 | 42 | -1 | -13
CC(C)(C)C(=O)/C=C(\N)Cc1ccccc1 | 8 | 8.1* | 0 | -6 | -1 | -1
OC1CCN(C2CCN(c3nncc(-c4ccc(C(F)(F)F)cc4)n3)CC2)CC1 | 19 | 7.3* | 0 | -2 | 0 | -4
COCc1cc(C)nc2sc(C(=O)c3ccccc3)c(N)c12 | 1 | -2 | 1 | 3 | . | .
O=[N+]([O-])c1ccc(Cl)c(C2N(Cc3ccccc3)CCN2Cc2ccccc2)c1 | 2 | -1 | 0 | 1 | . | .
CC(NC(=S)c1cccnc1)c1ccccc1 (configuration not stated) | 19 | 0 | 1 | 8 | . | .
CC(=O)c1c(C)[nH]c(-c2csc(NC3CCCCC3)n2)c1C | -4 | -1 | 1 | -9 | . | .
COc1cccc(CC(=O)N2CCc3nc(-c4ccccc4)c4c(c3C2)CO[C@@H](C)C4)c1 | . | 6.8* | 0 | 2 | 0 | -5
COc1ccccc1CNC(=O)COc1ccc(Br)cc1Cl | 2 | 12* | 0 | 11 | -1 | -10
O=C(NNC(=O)C12CC3CC(C1)CC(c1ccccc1)(C3)C2)c1ccncc1 | 2 | 6.0* | 0 | -2 | 0 | 0
CN(C)S(=O)(=O)c1cccc(-c2cn3cc(Cl)ccc3n2)c1 | -44 | -1 | 0 | 15 | . | .
O=C(NCCO)c1cccc(N2C(=O)c3ccccc3C2=O)c1 | 3 | 7.6* | 0 | 1 | 0 | 3
CC(=O)Nc1ccc(/C=C2\C(=O)N(c3ccccc3)N=C2C)cc1 | -6 | -2 | 0 | -6 | . | .
CC(C)CN(CCNCc1c(C(=O)O)n(Cc2ccccc2)c2ccccc12)CC(C)C | 5 | -1 | 1 | 11 | . | .
O=C1CN(C(=O)COC(=O)c2ccc([N+](=O)[O-])o2)c2ccccc2N1 | 6 | -1 | 0 | -7 | . | .
CC(C)(C)c1ccc(NC(=O)COC(=O)CNC(=O)c2cccc([N+](=O)[O-])c2)cc1 | -7 | 1 | 0 | 4 | . | .
CC(C)(C)C(=O)Nc1cccc(-c2nc3ncccc3o2)c1 | -12 | -2 | 0 | 1 | . | .
COc1ccc(C(=O)O/N=C2\C=C(C(C)C)C(=O)C=C2C)cc1OC | 5 | -2 | 0 | 20 | . | .
CC1CCCN(c2c(-c3ccc(Cl)cc3)c(=O)c2=O)C1 (configuration not stated) | 10 | 5.9* | 0 | -3 | 1 | -5
COc1ccc(/C=N/N(C)C2=NCCN2)c(OC)c1OC | 2 | 6.9* | 0 | 3 | 0 | -8
CSc1ncccc1C(=O)OCCOc1ccc(Br)cc1 | -2 | 6.3* | 0 | -17 | 0 | -3
